# Values without a mark were called inactive.
# Experiments:
# Assay in all cases: log2 ratio of Biotin-Ahx-Ub-VS probe labelling (compound/DMSO); higher = less target engagement, active = hit call of the paper (q ≤ 0.05, log2 ratio ≤ -1)
# Conditions in all cases: treatment time: 3 h
# [1] = compound: CCC1N(CCc2sccc12)C(=O)CCl
# Procedure, shortened: (§1)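 HEK293T lysate (495 µg per sample, in Tris/CHAPS/IGEPAL buffer with protease inhibitors) was exposed in triplicate to compound at 50 or 200 µM, or to DMSO, for 3 h, then to Biotin-Ahx-Ub-VS (0.5 µM final) for 1 h. The labelled DUBs were enriched on NeutrAvidin, digested with LysC and trypsin, and analysed by diaPASEF LC-MS/MS. Average base-two log ratios of compound over DMSO came from median-normalised label-free quantities by unpaired t-test. Only proteins with at least 2 unique peptides were used.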
# [2] = compound: CN1c2ccccc2C(CS1(=O)=O)NC(=O)CCl
# Procedure, shortened: as §1
# [3] = compound: Cl.ClCC(=O)N1CCc2ncncc2C1
# Procedure, shortened: as §1
# [4] = compound: Cl.Cn1ncc2C(CCCc12)NC(=O)CCl
# Procedure, shortened: as §1
# [5] = compound: ClCC(=O)NC1CCOc2ccccc12
# Procedure, shortened: as §1
# [6] = compound: ClCC(=O)NC1CCCc2ccccc12
# Procedure, shortened: (§2)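 In triplicate, 495 µg portions of HEK293T lysate in Tris/CHAPS/IGEPAL buffer with protease inhibitors received compound across a concentration series or vehicle for 3 h, followed by 1 h with 0.5 µM final Biotin-Ahx-Ub-VS. After NeutrAvidin enrichment and LysC/trypsin digestion, the labelled deubiquitinases were measured by diaPASEF LC-MS/MS and quantified label-free in Spectronaut with global-median normalisation. Each value is an average compound-to-vehicle ratio from an unpaired t-test, expressed as log2 and restricted to proteins having two or more unique peptides.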
# [7] = compound: ClCC(=O)N[C@@H]1CCCc2ccccc12
# Procedure, shortened: as §2
# [8] = compound: ClCC(=O)N[C@H]1CCCc2ccccc12
# Procedure, shortened: as §2
# [9] = compound: CCC1N(CCc2cc(OC)c(Cl)cc12)C(=O)CCl
# Procedure, shortened: as §1
# [10] = compound: CCCC1N(CCc2cc(OC)c(OC)cc12)C(=O)CCl
# Procedure, shortened: as §1
# UniProt P09936, sequence (P09936 whole entry, looked up): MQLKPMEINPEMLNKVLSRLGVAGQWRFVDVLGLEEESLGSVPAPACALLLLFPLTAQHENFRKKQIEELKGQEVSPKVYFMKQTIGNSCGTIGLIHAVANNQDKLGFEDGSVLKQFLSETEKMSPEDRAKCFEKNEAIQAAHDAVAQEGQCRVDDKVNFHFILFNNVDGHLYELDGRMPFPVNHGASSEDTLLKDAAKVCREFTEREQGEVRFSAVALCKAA
# UniProt Q96K76, sequence (Q96K76 whole entry): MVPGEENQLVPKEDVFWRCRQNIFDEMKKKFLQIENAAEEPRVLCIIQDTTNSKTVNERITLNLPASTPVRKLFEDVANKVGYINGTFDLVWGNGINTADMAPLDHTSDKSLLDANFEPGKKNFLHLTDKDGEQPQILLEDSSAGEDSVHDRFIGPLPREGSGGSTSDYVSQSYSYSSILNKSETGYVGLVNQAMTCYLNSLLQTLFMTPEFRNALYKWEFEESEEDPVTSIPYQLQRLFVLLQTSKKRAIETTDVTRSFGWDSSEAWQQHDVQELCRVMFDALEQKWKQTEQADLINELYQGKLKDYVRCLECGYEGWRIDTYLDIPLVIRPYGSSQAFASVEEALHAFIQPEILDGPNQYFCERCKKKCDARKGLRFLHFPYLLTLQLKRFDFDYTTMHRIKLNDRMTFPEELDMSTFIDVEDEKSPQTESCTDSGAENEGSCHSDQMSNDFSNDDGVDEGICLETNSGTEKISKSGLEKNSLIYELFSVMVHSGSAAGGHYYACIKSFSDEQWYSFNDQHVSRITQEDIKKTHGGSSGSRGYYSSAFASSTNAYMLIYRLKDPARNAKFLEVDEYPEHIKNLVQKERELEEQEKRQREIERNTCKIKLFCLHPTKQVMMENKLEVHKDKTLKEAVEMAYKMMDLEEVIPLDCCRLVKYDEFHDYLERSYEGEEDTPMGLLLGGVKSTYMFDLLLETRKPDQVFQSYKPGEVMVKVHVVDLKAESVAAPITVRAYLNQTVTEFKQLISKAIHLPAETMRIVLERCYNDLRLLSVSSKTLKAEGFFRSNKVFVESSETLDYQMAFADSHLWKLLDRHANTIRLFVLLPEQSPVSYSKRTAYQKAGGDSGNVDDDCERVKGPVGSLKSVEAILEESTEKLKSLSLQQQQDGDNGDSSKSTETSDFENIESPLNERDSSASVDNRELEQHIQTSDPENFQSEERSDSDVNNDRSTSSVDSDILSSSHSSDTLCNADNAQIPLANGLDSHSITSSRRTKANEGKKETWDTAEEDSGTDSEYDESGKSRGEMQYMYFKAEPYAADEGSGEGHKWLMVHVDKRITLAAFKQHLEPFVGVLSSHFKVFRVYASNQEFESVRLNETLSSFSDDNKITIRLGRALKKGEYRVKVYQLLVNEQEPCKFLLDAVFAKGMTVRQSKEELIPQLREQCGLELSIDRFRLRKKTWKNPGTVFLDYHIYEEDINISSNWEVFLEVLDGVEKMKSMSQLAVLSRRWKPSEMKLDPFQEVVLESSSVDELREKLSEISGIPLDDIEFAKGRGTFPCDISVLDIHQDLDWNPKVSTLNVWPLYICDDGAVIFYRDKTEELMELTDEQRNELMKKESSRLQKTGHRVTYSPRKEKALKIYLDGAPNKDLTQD
target,measurement,setting,value
UCHL1 (UniProt P09936),log2 ratio of Biotin-Ahx-Ub-VS probe labelling,[1]; compound concentration: 50uM,-0.0927
same,log2 ratio of Biotin-Ahx-Ub-VS probe labelling,[1]; compound concentration: 200uM,0.068
same,log2 ratio of Biotin-Ahx-Ub-VS probe labelling,[2]; compound concentration: 50uM,-0.207
same,log2 ratio of Biotin-Ahx-Ub-VS probe labelling,[2]; compound concentration: 200uM,-0.242
same,log2 ratio of Biotin-Ahx-Ub-VS probe labelling,[3]; compound concentration: 50uM,-0.16
same,log2 ratio of Biotin-Ahx-Ub-VS probe labelling,[3]; compound concentration: 200uM,-0.504
same,log2 ratio of Biotin-Ahx-Ub-VS probe labelling,[4]; compound concentration: 50uM,-0.114
same,log2 ratio of Biotin-Ahx-Ub-VS probe labelling,[4]; compound concentration: 200uM,0.145
same,log2 ratio of Biotin-Ahx-Ub-VS probe labelling,[5]; compound concentration: 50uM,0.105
same,log2 ratio of Biotin-Ahx-Ub-VS probe labelling,[5]; compound concentration: 200uM,0.0647
same,log2 ratio of Biotin-Ahx-Ub-VS probe labelling,[6]; compound concentration: 0.78uM,-0.218
same,log2 ratio of Biotin-Ahx-Ub-VS probe labelling,[6]; compound concentration: 1.56uM,-0.0576
same,log2 ratio of Biotin-Ahx-Ub-VS probe labelling,[6]; compound concentration: 3.13uM,-0.283
same,log2 ratio of Biotin-Ahx-Ub-VS probe labelling,[6]; compound concentration: 6.25uM,-0.158
same,log2 ratio of Biotin-Ahx-Ub-VS probe labelling,[6]; compound concentration: 12.5uM,-0.19
same,log2 ratio of Biotin-Ahx-Ub-VS probe labelling,[6]; compound concentration: 25uM,-0.341
same,log2 ratio of Biotin-Ahx-Ub-VS probe labelling,[6]; compound concentration: 50uM,-0.22
same,log2 ratio of Biotin-Ahx-Ub-VS probe labelling,[6]; compound concentration: 100uM,-0.163
same,log2 ratio of Biotin-Ahx-Ub-VS probe labelling,[6]; compound concentration: 200uM,-0.254
same,log2 ratio of Biotin-Ahx-Ub-VS probe labelling,[7]; compound concentration: 0.78uM,-0.29
same,log2 ratio of Biotin-Ahx-Ub-VS probe labelling,[7]; compound concentration: 1.56uM,-0.214
same,log2 ratio of Biotin-Ahx-Ub-VS probe labelling,[7]; compound concentration: 3.13uM,-0.161
same,log2 ratio of Biotin-Ahx-Ub-VS probe labelling,[7]; compound concentration: 6.25uM,-0.154
same,log2 ratio of Biotin-Ahx-Ub-VS probe labelling,[7]; compound concentration: 12.5uM,-0.211
same,log2 ratio of Biotin-Ahx-Ub-VS probe labelling,[7]; compound concentration: 25uM,-0.116
same,log2 ratio of Biotin-Ahx-Ub-VS probe labelling,[7]; compound concentration: 50uM,-0.259
same,log2 ratio of Biotin-Ahx-Ub-VS probe labelling,[7]; compound concentration: 100uM,-0.155
same,log2 ratio of Biotin-Ahx-Ub-VS probe labelling,[7]; compound concentration: 200uM,-0.0847
same,log2 ratio of Biotin-Ahx-Ub-VS probe labelling,[8]; compound concentration: 0.78uM,-0.211
same,log2 ratio of Biotin-Ahx-Ub-VS probe labelling,[8]; compound concentration: 1.56uM,-0.304
same,log2 ratio of Biotin-Ahx-Ub-VS probe labelling,[8]; compound concentration: 3.13uM,-0.239
same,log2 ratio of Biotin-Ahx-Ub-VS probe labelling,[8]; compound concentration: 6.25uM,-0.187
same,log2 ratio of Biotin-Ahx-Ub-VS probe labelling,[8]; compound concentration: 12.5uM,-0.239
same,log2 ratio of Biotin-Ahx-Ub-VS probe labelling,[8]; compound concentration: 25uM,-0.196
same,log2 ratio of Biotin-Ahx-Ub-VS probe labelling,[8]; compound concentration: 50uM,-0.16
same,log2 ratio of Biotin-Ahx-Ub-VS probe labelling,[8]; compound concentration: 100uM,-0.204
same,log2 ratio of Biotin-Ahx-Ub-VS probe labelling,[8]; compound concentration: 200uM,-0.267
same,log2 ratio of Biotin-Ahx-Ub-VS probe labelling,[9]; compound concentration: 50uM,0.0838
same,log2 ratio of Biotin-Ahx-Ub-VS probe labelling,[9]; compound concentration: 200uM,0.00983
same,log2 ratio of Biotin-Ahx-Ub-VS probe labelling,[10]; compound concentration: 50uM,-0.262
same,log2 ratio of Biotin-Ahx-Ub-VS probe labelling,[10]; compound concentration: 200uM,-0.45
USP47 (UniProt Q96K76),log2 ratio of Biotin-Ahx-Ub-VS probe labelling,[6]; compound concentration: 0.78uM,-0.835
same,log2 ratio of Biotin-Ahx-Ub-VS probe labelling,[6]; compound concentration: 1.56uM,-0.97
same,log2 ratio of Biotin-Ahx-Ub-VS probe labelling,[6]; compound concentration: 3.13uM,-1.96 (active)
same,log2 ratio of Biotin-Ahx-Ub-VS probe labelling,[6]; compound concentration: 6.25uM,-1.31 (active)
same,log2 ratio of Biotin-Ahx-Ub-VS probe labelling,[6]; compound concentration: 12.5uM,-2.62 (active)
same,log2 ratio of Biotin-Ahx-Ub-VS probe labelling,[6]; compound concentration: 25uM,-2.65 (active)
same,log2 ratio of Biotin-Ahx-Ub-VS probe labelling,[6]; compound concentration: 50uM,-1.54 (active)
same,log2 ratio of Biotin-Ahx-Ub-VS probe labelling,[6]; compound concentration: 100uM,-1.65 (active)
same,log2 ratio of Biotin-Ahx-Ub-VS probe labelling,[6]; compound concentration: 200uM,-1.87 (active)
same,log2 ratio of Biotin-Ahx-Ub-VS probe labelling,[7]; compound concentration: 0.78uM,-1.55 (active)
same,log2 ratio of Biotin-Ahx-Ub-VS probe labelling,[7]; compound concentration: 1.56uM,-0.399
same,log2 ratio of Biotin-Ahx-Ub-VS probe labelling,[7]; compound concentration: 3.13uM,-0.592
same,log2 ratio of Biotin-Ahx-Ub-VS probe labelling,[7]; compound concentration: 6.25uM,-0.585
same,log2 ratio of Biotin-Ahx-Ub-VS probe labelling,[7]; compound concentration: 12.5uM,-0.654
same,log2 ratio of Biotin-Ahx-Ub-VS probe labelling,[7]; compound concentration: 25uM,-0.26
same,log2 ratio of Biotin-Ahx-Ub-VS probe labelling,[7]; compound concentration: 50uM,-0.749
same,log2 ratio of Biotin-Ahx-Ub-VS probe labelling,[7]; compound concentration: 100uM,-0.609
same,log2 ratio of Biotin-Ahx-Ub-VS probe labelling,[7]; compound concentration: 200uM,0.134
same,log2 ratio of Biotin-Ahx-Ub-VS probe labelling,[8]; compound concentration: 0.78uM,-0.545
same,log2 ratio of Biotin-Ahx-Ub-VS probe labelling,[8]; compound concentration: 1.56uM,-0.834
same,log2 ratio of Biotin-Ahx-Ub-VS probe labelling,[8]; compound concentration: 3.13uM,-0.514
same,log2 ratio of Biotin-Ahx-Ub-VS probe labelling,[8]; compound concentration: 6.25uM,-1.57 (active)
same,log2 ratio of Biotin-Ahx-Ub-VS probe labelling,[8]; compound concentration: 12.5uM,-0.725
same,log2 ratio of Biotin-Ahx-Ub-VS probe labelling,[8]; compound concentration: 25uM,-0.536
same,log2 ratio of Biotin-Ahx-Ub-VS probe labelling,[8]; compound concentration: 50uM,-0.911
same,log2 ratio of Biotin-Ahx-Ub-VS probe labelling,[8]; compound concentration: 100uM,-1.22 (active)
same,log2 ratio of Biotin-Ahx-Ub-VS probe labelling,[8]; compound concentration: 200uM,-0.929
